HCV inhibitor – qHTS Assay for Inhibitors of Hepatitis C Virus (HCV); Huh7.5.1 HCVcc-Cre infection, luciferase reporter, 44 h; Potency, µM (highest dose often 41.8 µM), without a hit: at the highest dose activity change, negative = inhibition, usual class: inhibitors; 340,000 tested, 3.4% active; AID 651820, 2012; active means well fitted inhibition curve with a large enough effect; inconclusive means small, poorly fitted or top-dose-only effect, or another doubt; inactive means no such curve, though single readings can be large or run the other way; further: potency means the concentration at half of the fitted maximal effect
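Infectious HCVcc-Cre (~0.5 moi) was added to cells just after compound, with cells seeded 4 h earlier at 1,000 per well. Luciferase activity after 44 h culture reported infection; substrate was incubated 15 min at room temperature before reading.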
MARV entry inh – qHTS for inhibitors of binding or entry into cells for Marburg Virus; Marburg virus pseudotyped entry inhibition, cell reporter; Potency, µM (series often up to 37.8 µM), without a hit: at the top dose activity change, negative = inhibition, hits mostly inhibitors; 300,000 tested, 1.8% active; calls by dose curve; tested in HEK293 cells; further: potency means the concentration at half of the fitted maximal effect
FMDV antiviral – High Throughput Screening for Foot and Mouth Disease Virus Antivirals; FMDV antiviral cell-based qHTS; Potency, µM (titrated, usually from 57.9 µM), for inactives: top-dose activity change, negative = inhibition, actives largely listed as inhibitors; 410,000 tested, 1.2% active; AID 1159524, 2015; calls by dose curve; tested in HEK293T cells; further: read-out not given here; potency means the concentration at half of the fitted maximal effect; nearly all actives have a fitted effect of over 45% in size
HCMV antiviral – qHTS Assay for inhibitors of the human cytomegalovirus (HCMV); HFF cells, HCMV-luciferase reporter, 72 h; hits give low values; activity change, negative = inhibition, % at 57.5 µM; 410,000 tested, 4.5% active; in the data active means activity change below about -60%; inconclusive means no clear call, values can overlap the other calls; inactive means above about -39%
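Human foreskin fibroblasts infected with luciferase-reporter HCMV at MOI 1 PFU/cell, compounds at two doses. Luciferase measured 72 h post infection; normalized to buffer-only basal and Salinomycin (10uM) controls.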
Lassa entry inh – qHTS for Inhibitors of binding or entry into cells for Lassa Virus | Lassa virus pseudotype entry inhibition, cell reporter | Potency, µM (series often up to 37.9 µM), without a hit: at the highest dose activity change, negative = inhibition, actives largely listed as inhibitors | 300,000 tested, 1.2% active | AID 540256, 2011; calls by dose curve; tested in HEK293 cells; further: potency means the concentration at half of the fitted maximal effect; nearly all actives have a fitted effect of over 50% in size
* hit, by the source's call; u = inconclusive; x = no result shown; [ ] = dose if it differs, or a comment. Compounds with a hit are over-represented: about 7.9% of the library has one in this group of screens. On the % scale 0 is the no-effect control and ±100 the full control effect.

SMILES	HCV inhibitor	MARV entry inh	FMDV antiviral	HCMV antiviral	Lassa entry inh
Cc1c(NC(=O)CSc2nc3ccccc3c(=O)n2C(C)C)c(=O)n(-c2ccccc2)n1C	-13%	x	-14%	-65*	x
CN(C)C(=O)OC1CNC(C#Cc2cc3ncnc(Nc4ccc(OCc5cccc(F)c5)c(Cl)c4)c3s2)C1 (stereo not drawn)	x	x	x	x	5µM*
Cn1c(SCc2cccc(Br)c2)nc2ccccc2c1=O	22µM*	x	u	-30	x
Cc1cc(C)cc(NC(=O)CCCc2nc(-c3ccco3)no2)c1	x	25%[46.1 µM]	8%	0	6%[46.1 µM]
O=C(Nc1ccc(F)cc1)c1oc2ccccc2c1NC(=O)C1CC1	-6%	x	-27%	-60*	x
Nc1[nH]c(C(=O)c2ccccc2)c(-c2cccc(C(F)(F)F)c2)c1C(=O)NCCc1c[nH]c2ccccc12	x	x	x	-72*	x
CC(=O)c1c(C)[nH]c(C(=O)N2CCN(c3ccc(F)cc3)CC2)c1C	-13%	1%	-27%	-71*	4%
Cc1nn(Cc2cccc(C(=O)NC34CC5CC(CC(C5)C3)C4)c2)c(C)c1Br	14µM*	u	u	-39	u
COc1ccc(Nc2nccc3c2cc(-c2cccc(C(F)(F)F)c2)n3C)c(OC)c1	x	x	x	15	x
COc1ccc(CCN(C)Cc2nc(-c3cnccn3)no2)cc1OC	8%	x	5.6µM*	9	x
COc1ccc(Cn2c(=O)c3oc4ccccc4c3n(Cc3cccc(C)c3)c2=O)cc1	x	x	-5%	-12	14%[46.1 µM]
Cc1ccccc1-c1nc(CS(=O)(=O)CC(=O)NCC(C)c2ccccc2)c(C)o1 (stereo not drawn)	x	-17%[46.1 µM]	-10%	10	10%[46.1 µM]
Cc1ccc(N(CC(=O)Nc2ccc(Cl)cc2)S(=O)(=O)c2cccc3nonc23)cc1	x	-6%[46.1 µM]	9%	2	-12%[46.1 µM]
CC(=O)c1c(O)n(-c2cccc(Cl)c2)c(=O)[nH]c1=O (tested in a mixture with another compound)	2%	6%	-25%	6	23%
C=CCn1c(C)cc(C2=NNC(=NC(C)(C)C)SC2)c1C	u	u	u	-85*	u
Cc1ccc(C(=O)N/C(=C\c2ccc(-c3cc(Cl)ccc3Cl)o2)C(=O)NCc2cccnc2)cc1	10µM*	u	-5%	-4	11µM*
COc1cc(NC(=O)c2cc([N+](=O)[O-])ccc2NC(=O)CNCc2ccccn2)cc(OC)c1	-14%	-18%[46.1 µM]	u	29	11µM*
Cc1ccc(C(CNS(=O)(=O)c2ccc([N+](=O)[O-])cc2)N2CCN(C)CC2)cc1 (stereo not drawn)	11µM*	u	0%	-15	u
COc1cccc(-n2c(=O)c3c(C)c(C)sc3n(Cc3ccccc3C#N)c2=O)c1	x	-8%[46.1 µM]	1%	1	1%[46.1 µM]
CCN(C(=O)CSc1nc2ccccc2nc1Cc1ccc(F)cc1)c1cccc(C)c1	x	x	-27%	2	u
COc1ccccc1-c1sc2cc3c(cc2c1C#Cc1cncn1C)OCO3	0.89µM*	x	u	25	x
CCN1C(=O)c2ccccc2Sc2ccc(NC(=O)N3CCN(c4cc(C)ccc4C)CC3)cc21	x	u	-24%	-61*	-4%[46.1 µM]
COc1cccc(CSc2nc3n(n2)C(c2cccc(F)c2)C(C(=O)Nc2ccccc2C)=C(C)N3)c1 (stereo not drawn)	x	x	-15%	6	39%[46.1 µM]
O=C(CNc1cc(S(=O)(=O)N2CCCC2)ccc1OCC(F)(F)F)Nc1cccc(C(F)(F)F)c1	11µM*	u	u	-69*	u
Cc1ccc(OCC(=O)N(C)CC(=O)Nc2ccccc2Cl)c([N+](=O)[O-])n1	-2%	u	-11%	-84*	u
SMILES	HCV inhibitor	MARV entry inh	FMDV antiviral	HCMV antiviral	Lassa entry inh
CCc1cccc(NC(=O)CCc2c(C)nc3c(-c4ccccc4)c(C)nn3c2C)c1	x	-6%[46.1 µM]	-4%	-5	u
CCN(C(=O)c1cc2c(Cl)nc3ccccc3c2s1)c1cccc(Cl)c1	x	u	-26%	-12	-23%[46.1 µM]
COc1ccc(C(C(=O)NC2CCCC2)N(CCC(C)C)C(=O)CCC(=O)Nc2cc(C)on2)cc1 (stereo not drawn)	-5%	u	5%	-22	u
O=C(c1cn(C2CCCN(Cc3cccc(Oc4ccccc4)c3)C2)nn1)N1CCCC1 (stereo not drawn)	x	x	1%	x	x
COc1ccc(-c2nsc(NC(=O)c3cccc(OC)c3)n2)cc1	x	-19%[46.1 µM]	0%	u	4%[46.1 µM]
CCCn1c(=O)c2sccc2n2c(CCCC(=O)Nc3ccc(C)c(F)c3)nnc12	x	x	-20%	u	-10%[46.1 µM]
COc1ccc(N2CC(NC(=O)C3CCCCC3)CC2=O)cc1OC (stereo not drawn)	x	x	-7%	-35	8%[46.1 µM]
COc1cccc(-c2cc3c(c(OC)c2)OCCN(S(=O)(=O)c2ccccc2OC(F)(F)F)C3)n1	x	x	7%	x	x
